Test in all cases: NCI-60 one-dose screen, 48 h (100 = growth as untreated, 0 = no growth, -100 = all killed)
In experiment [1] the test system is HCT-15 colon.
Experiment [2] deals with HT29 colon.
The test system of experiment [3] is SNB-75 CNS.
Experiment [4] has as its system SNB-19 CNS.
Experiment [5] has as its system U251 CNS.
Experiment [6] relates to PC-3 prostate.
The subject of experiment [7] is SK-MEL-5 melanoma.
Experiment [8] deals with UACC-62 melanoma.
Experiment [9] has as its system LOX IMVI melanoma.
The subject of experiment [10] is SK-MEL-28 melanoma.

About 83,000 compounds went through this panel and 20% of them were active in at least one assay; those are over-represented in the sample as a whole.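 Activity criterion: percent growth below 10, measured after cells in 96-well plates were exposed to a single compound concentration for 48 hours.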 Unmarked numbers belong to inactive results. The source made the active and inactive calls.

Regarding `CC/C(=C(/c1ccc(O)cc1)c1ccc(OCCN(C)C(=O)CCOCCNC(=O)Cc2ccc3c(c2)CN([C@@H]2CCC(=O)NC2=O)C3=O)cc1)c1ccccc1`, the growth is 108% in [1] (1 µM); 100% in [1] (10 µM); 103% in experiment [2] (1 µM); 91.3% in [2] (10 µM); 57% in [3] (1 µM); 27.8% in [3] (10 µM). The growth is 75.9% in experiment [4] (1 µM); 62.1% in experiment [4] (10 µM); 96.2% in experiment [5] (1 µM); 92.6% in [5] (10 µM); 42.7% in experiment [6] (1 µM); 27.4% in [6] (10 µM). In addition, the growth in [7] (1 µM) was 97%; in [7] (10 µM), 71.5%; in experiment [8] (1 µM), 96.9%; in [8] (10 µM), 85.5%; in experiment [9] (1 µM) it was 99.2%; in experiment [9] (10 µM), 93.6%. Also, the growth in experiment [10] (1 µM) was 101%; in experiment [10] (10 µM), 80.2%.

Regarding `C[C@@H](Nc1c(C#N)cnc2ccc(-c3cnc4[nH]ncc4c3)cc12)c1ccccc1`, the growth is 8.64% (active) in [1] (10 µM unless noted); 79.5% in [2] (10 µM unless noted); -26.9% (active) in [3] (10 µM unless noted); 30.7% in experiment [4] (10 µM unless noted); 23.4% in [5] (10 µM unless noted); 13.4% in [6] (10 µM unless noted). Moreover, the growth in experiment [7] (10 µM unless noted) was -67.5% (active); in experiment [8] (10 µM unless noted), -16% (active); in experiment [9] (10 µM unless noted), 16%; in [10] (10 µM unless noted), 15.4%.

With `CN(C(=O)CN1C(=O)/C(=C/c2ccco2)SC1=S)C1CCS(=O)(=O)C1` (stereo not given), the growth is 87.5% in experiment [1] (10 µM unless noted); 99.5% in experiment [2] (10 µM unless noted); 89% in experiment [3] (10 µM unless noted); 95.7% in experiment [4] (10 µM unless noted); 102% in experiment [5] (10 µM unless noted); 102% in [6] (10 µM unless noted). Besides, the growth is 98.5% in experiment [7] (10 µM unless noted), 90% in [8] (10 µM unless noted), 91.6% in experiment [9] (10 µM unless noted) and 105% in [10] (10 µM unless noted).

Turning to `O=C(N/N=C/c1ccc(Cl)cc1)c1ccc(OCc2nc3ccc(Cl)cc3[nH]2)cc1`, the growth in experiment [1] (10 µM unless noted) was -47.1% (active); in [2] (10 µM unless noted) it was -55.7% (active); in experiment [3] (10 µM unless noted), 53.9%; in [4] (10 µM unless noted) it was 35%; in [5] (10 µM unless noted) it was -88.5% (active); in experiment [6] (10 µM unless noted), -10.1% (active). Besides, the growth in experiment [7] (10 µM unless noted) was 52.2%; in [8] (10 µM unless noted), 47.5%; in experiment [9] (10 µM unless noted) it was -81% (active); in [10] (10 µM unless noted), 41%.

Consider `CC1=C(C(=O)OCc2ccccc2)C(c2cccc3ccccc23)n2c(nc3ccccc32)N1` (stereo not given), for which the growth in experiment [1] (10 µM unless noted) is 21.7%; in [2] (10 µM unless noted) it was 3.87% (active); in experiment [3] (10 µM unless noted), -15.1% (active); in [4] (10 µM unless noted) it was 40.9%; in experiment [5] (10 µM unless noted), 24.9%; in [6] (10 µM unless noted), 22.8%. For the same molecule, the growth in [7] (10 µM unless noted) is 3.71% (active); in [8] (10 µM unless noted) it was 17.3%; in experiment [9] (10 µM unless noted) it was 36.1%; in [10] (10 µM unless noted) it was 50.5%.

Turning to `O=C(OCCOCCO)N(c1cccc(Br)c1)c1nc(SCCN2CCOCC2)nc2c1cnn2CC(Cl)c1ccc(Br)cc1` (stereo not given), the growth in experiment [1] (10 µM unless noted) was -38.8% (active); in experiment [2] (10 µM unless noted), 0.205% (active); in [3] (10 µM unless noted) it was 47.7%; in experiment [4] (10 µM unless noted), -69% (active); in experiment [5] (10 µM unless noted), 14.9%; in experiment [6] (10 µM unless noted) it was 12.1%. Also, the growth in experiment [7] (10 µM unless noted) was 34.2%; in [8] (10 µM unless noted), -58.9% (active); in experiment [9] (10 µM unless noted), -92.8% (active); in [10] (10 µM unless noted) it was -43.5% (active).

`COc1cc(NC(=O)C(C)C)ccc1C(=O)NC(=S)Nc1ccc(S(N)(=O)=O)cc1`: the growth in experiment [1] (10 µM unless noted) was 108%; in [2] (10 µM unless noted) it was 101%; in [3] (10 µM unless noted), 95.5%; in experiment [4] (10 µM unless noted), 80.8%; in experiment [5] (10 µM unless noted), 72%; in [6] (10 µM unless noted), 115%. Moreover, the growth in [7] (10 µM unless noted) was 114%; in [8] (10 µM unless noted), 96.2%; in experiment [9] (10 µM unless noted) it was 102%; in experiment [10] (10 µM unless noted), 114%.

Turning to `CC(C)C[C@H](NC(=O)CNC(=O)C[C@H]1O[C@@H]2OC3(C)CC[C@H]4[C@H](C)CC[C@@H]([C@H]1C)[C@@]24O3)B(O)O`, the growth in experiment [1] (10 µM unless noted) is 33.1%; in experiment [2] (10 µM unless noted), -43.6% (active); in [3] (10 µM unless noted), -34.8% (active); in experiment [4] (10 µM unless noted) it was 28.2%; in [5] (10 µM unless noted) it was 17.4%; in [6] (10 µM unless noted) it was 9.34% (active). Further, the growth in experiment [7] (10 µM unless noted) was -87.6% (active); in experiment [8] (10 µM unless noted), -81.2% (active); in [9] (10 µM unless noted), -83.6% (active); in experiment [10] (10 µM unless noted), -34.4% (active).

For `N#CC1=C(c2cccs2)Nc2c(c(-c3ccccc3)nn2-c2ccccc2)C12C(=O)Nc1ccc(Cl)cc12` (stereo not given), the growth in experiment [1] (10 µM unless noted) was 10.5%; in [2] (10 µM unless noted) it was 14.4%; in [3] (10 µM unless noted), 36.9%; in experiment [4] (10 µM unless noted), 13.4%; in experiment [5] (10 µM unless noted), 16.2%; in experiment [6] (10 µM unless noted), 12.8%. Further, the growth in experiment [7] (10 µM unless noted) was 25.1%; in experiment [8] (10 µM unless noted) it was 15.4%; in [9] (10 µM unless noted), 25.8%; in experiment [10] (10 µM unless noted), 41.8%.

Consider `COc1ccc(N=Nc2c(N)nn3c(-c4cc5cc(Br)ccc5oc4=O)ccnc23)cc1`, for which the growth in experiment [1] (10 µM unless noted) is 29.9%; in experiment [2] (10 µM unless noted), 32.9%; in [3] (10 µM unless noted), -14.8% (active); in experiment [4] (10 µM unless noted), 2.33% (active); in [5] (10 µM unless noted) it was -12.3% (active); in experiment [6] (10 µM unless noted), 44.9%. For the same molecule, the growth in [7] (10 µM unless noted) is -14.2% (active); in [8] (10 µM unless noted) it was 30.7%; in [9] (10 µM unless noted) it was 26.4%; in [10] (10 µM unless noted), 28.8%.

With `O=C1CCC(N2C(=O)c3cccc(NCCCCCC(=O)N4CCN(c5ccc6nc7c(nc6c5C(F)(F)F)C(=O)c5ncccc5C7=O)CC4)c3C2=O)C(=O)N1` (stereo not given), the growth in experiment [1] (10 µM unless noted) is -69.5% (active); in experiment [2] (10 µM unless noted), -18.7% (active); in experiment [3] (10 µM unless noted), -75.8% (active); in [4] (10 µM unless noted) it was -72.3% (active); in experiment [5] (10 µM unless noted), -90.4% (active); in [6] (10 µM unless noted), -19.8% (active). The growth in experiment [7] (10 µM unless noted) is -95.3% (active); in [8] (10 µM unless noted) it was -72.7% (active); in experiment [9] (10 µM unless noted), -85.1% (active); in experiment [10] (10 µM unless noted), -84.8% (active).

As to `c1n[nH]cc1-c1nc2ccc3cn[nH]c3c2c2c1CCCC2`, the growth in experiment [1] (10 µM unless noted) is 96.2%; in experiment [2] (10 µM unless noted), 95.5%; in [3] (10 µM unless noted), 108%; in experiment [4] (10 µM unless noted), 82.2%; in experiment [5] (10 µM unless noted), 88%; in [6] (10 µM unless noted) it was 73.4%. The growth is 81.7% in experiment [7] (10 µM unless noted), 81.4% in experiment [8] (10 µM unless noted), 69.9% in experiment [9] (10 µM unless noted) and 98.2% in [10] (10 µM unless noted).

Source of the values: PubChem BioAssay (NCI).
